High-throughput results (PubChem)
SARS PLP yeast: blocks SARS-CoV papain-like protease in a yeast assay; S. cerevisiae expressing SARS-CoV PLpro, growth rescue; Potency, µM (titrated, usually from 32.9 µM), inactives show top-dose activity, positive = growth rescue, most hits filed as activators; hit rate 0.19% among 330,000; calls by dose curve; also: potency is read from the fitted curve at half-maximal effect; 0% is about no effect; nearly all actives have a fitted effect of over 55% in size
Shiga inhibitor: inhibitors of Shiga toxin in Vero cells; Vero cells, Shiga toxin protein synthesis inhibition reporter; inhibition, % at 38.7 µM; hit rate 9.2% among 290,000; in the data active = inhibition mostly above about 28%, no sharp cut-off; inactive = mostly below about 43%; also: 0% is about no effect
TbPYK inhibitor: blocks Trypanosoma brucei pyruvate kinase; Q57TT1; TbPYK enzyme, Kinase-Glo Plus ATP luminescence, 45 min; Potency, µM (doses to about 76.8 µM), without a hit: top-dose activity, negative = inhibition, hits mostly inhibitors; hit rate 0.12% among 410,000; AID 624173; also: potency is read from the fitted curve at half-maximal effect; % is scaled to controls: 0 for no effect and ±100 for the full control effect; nearly all actives have a fitted effect of over 50% in size
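Activity of T. brucei pyruvate kinase was followed by Kinase-Glo Plus luminescence after the enzyme reacted 45 min at room temperature with 130 uM ADP (final) and substrate. Test compounds were added before ADP at multiple concentrations.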
LmPK inh: inhibitors of Leishmania mexicana pyruvate kinase; purified LmPK, Kinase-Glo ATP luminescence, 1 h; Potency, µM (doses to about 57.5 µM), for the others: top-dose activity change, negative = inhibition, hits mostly inhibitors; hit rate 0.37% among 290,000; also: potency is read from the fitted curve at half-maximal effect; % is scaled to controls: 0 for no effect and ±100 for the full control effect
Target sequence (Q27686 whole entry, looked up): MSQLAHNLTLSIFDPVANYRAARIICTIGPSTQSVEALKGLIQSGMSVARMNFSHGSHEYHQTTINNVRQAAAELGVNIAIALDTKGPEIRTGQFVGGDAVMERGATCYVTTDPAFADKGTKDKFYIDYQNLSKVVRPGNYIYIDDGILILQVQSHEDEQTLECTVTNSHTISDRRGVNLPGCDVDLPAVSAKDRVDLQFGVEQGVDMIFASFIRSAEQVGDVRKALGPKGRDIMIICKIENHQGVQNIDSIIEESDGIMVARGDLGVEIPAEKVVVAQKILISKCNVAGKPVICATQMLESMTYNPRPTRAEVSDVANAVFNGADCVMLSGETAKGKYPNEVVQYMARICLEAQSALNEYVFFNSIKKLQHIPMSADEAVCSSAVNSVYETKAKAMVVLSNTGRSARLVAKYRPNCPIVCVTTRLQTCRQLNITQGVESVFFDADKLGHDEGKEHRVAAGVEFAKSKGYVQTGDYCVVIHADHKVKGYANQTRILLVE
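Kinase-Glo luminescence read after 1 h RT reaction of 0.1 nM LmPK with 0.5 mM PEP and 0.1 mM ADP. Activity scaled between uninhibited and enzyme-free controls.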
NS1 inh: influenza NS1 inhibition; Potency, µM (series often up to 46.1 µM), for the others: at the highest dose activity, positive = more growth; hit rate 0.4% among 270,000; calls by dose curve; also: potency is read from the fitted curve at half-maximal effect; actives are rising curves; nearly all actives have a fitted effect of over 50% in size
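A cell-based growth assay was used: compounds that relieve NS1-induced slow growth of budding yeast raise OD600. Assay medium was yeast nitrogen base with ammonium sulphate and -URA supplement, pH 6.0, with 2% galactose.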
Cycloheximide cs: counter-screen for Shiga toxin inhibitors: cycloheximide protein synthesis inhibition | cell reporter, cycloheximide protein synthesis inhibition counterscreen | max response, % | hit rate 12% among 300,000 | AID 2314; in the data active = max response mostly above about 13%, no sharp cut-off; inactive = mostly below about 14%; also: read at 38.3 µM for the half of the compounds with a filed dose; 0% is about no effect
* marks the source's active call; other numbers are inactive results; ? = inconclusive; . = no result shown; + = active, no number. Many of the other results were omitted from the sample, so hits are more common in it than they were. Unless noted, calls follow the shape of the dose curve; as a rule, active = well fitted curve in the direction sought with a large enough effect; inconclusive = small, poorly fitted or top-dose-only effect, or another doubt; inactive = no such curve, though single readings can be large; an effect the other way counts as inactive or inconclusive.

SMILES	SARS PLP yeast	Shiga inhibitor	TbPYK inhibitor	LmPK inh	NS1 inh	Cycloheximide cs
Cc1cccc(-n2c(SCc3cc(=O)n4ccsc4n3)nc3ccccc32)c1	-19%	23	?	-6%	13%	20*
Clc1ccc(C(Cn2ccnc2)OCc2c(Cl)cccc2Cl)c(Cl)c1 (centres undefined)	.	.	-3%	.	.	.
CC(C(=O)Nc1ccc2c(c1)OCO2)N(C)CC(=O)Nc1ccccc1Cl (centres undefined)	-2%	.	0%	.	.	.
Cc1[nH]c2ccccc2c1/C=N/NC(=O)Nc1ccccc1	3%	+	1%	8%	.	28*
O=C(Nc1cccc(-c2nc3ncccc3o2)c1)c1sc2ccccc2c1Cl	4%	-9	-4%	-1%	-8%	-2
O=C(CN1C(=O)C(=O)N(C2CCCC2)C1=O)Nc1ccc(OC(F)F)cc1	-4%	.	-4%	.	.	.
COC(=O)N/N=C\C=C\c1ccc2c(c1)OCO2	-3%	-8	2%	-16%	-1%	-2
COc1cccc(N=CC2=C(O)CCCC2=O)c1	-1%	31	3%	0%	.	30*
O=C(NC1CCCC1)c1sc(=S)n2c1[nH]c(=O)c1ccccc12	-9%	-7	-3%	22µM*	-64%	-2
COc1ccc(N2CC(=O)N(c3ccccc3)C2=S)cc1	18%	32	-14%	2%	1%	27*
COc1ccc(CNc2nc3ccccc3n2CCN2CCCCC2)cc1	0%	-1	2%	5%	6%	-3
O=C1OCc2ccc(NC(=O)c3c(F)cccc3Cl)cc21	1%	30	3%	-5%	14%	17*
O=C1COc2ccccc2C(c2nc3ccccc3[nH]2)N1Cc1ccccc1 (centres undefined)	.	.	1%	.	.	.
Cc1ccc(OC(C)C(=O)Nc2ccc(S(=O)(=O)N3CCOCC3)cc2)cc1 (centres undefined)	0%	-4	-19%	0%	0%	7
Cn1c(CNc2ccccc2O)nc2ccccc21	-23%	76*	-23%	1%	-86%	23*
O=[N+]([O-])c1ccc2c(c1)-c1ccccc1C2O (centres undefined)	.	.	16µM*	.	.	.
COc1ccc(C2/C(=C(\O)c3ccc4c(c3)OCCO4)C(=O)C(=O)N2CCCN(C)C)cc1 (centres undefined)	8%	-23	2%	-9%	2%	-8
Cc1nn(Cc2ccccc2)c(Cl)c1C(=O)NCCc1ccc(Cl)cc1	-7%	18	0%	-1%	-15%	14*
CCC(C)N(C(=O)CN1C(=O)NC2(CCc3ccccc32)C1=O)C1CCS(=O)(=O)C1 (centres undefined)	-2%	.	4%	.	.	.
CCC(CC)C(=O)Nc1cccc(/C(C)=N/NC(=O)c2ccccc2Cl)c1	4%	30	0%	10%	4%	16*
Cc1ccc(CNC(=O)C2CCC(=O)N(CCc3ccc(Cl)cc3)C2)cc1 (centres undefined)	3%	85*	2%	-3%	-12%	46*
CC1=CC(=O)c2ccccc2C1=O	-24%	17	1%	2%	-22%	7
Cc1ccc(NC(=O)C2CCCN(S(=O)(=O)c3ccc(C)cc3)C2)cc1 (centres undefined)	.	.	4%	.	.	.
O=C(NNC1=Nc2cccc3cccc1c23)c1ccc(Br)cc1	1%	29	1%	5%	-31%	8
CC1CCN(Cc2c(O)ccc3c(=O)c(Oc4ccccc4Cl)c(C(F)(F)F)oc23)CC1	.	.	1%	.	.	.
SMILES	SARS PLP yeast	Shiga inhibitor	TbPYK inhibitor	LmPK inh	NS1 inh	Cycloheximide cs
COc1ccc(-c2csc(Nc3ccc(S(N)(=O)=O)cc3)n2)cc1	5%	14	.	7%	11%	7
Nc1cc(-c2ccccc2)c[nH]c1=O	.	25	.	.	.	4
O=C1C(Cl)=C(Nc2ccccc2O)C(=O)N1CCc1ccccc1	-76%	12	-7%	-2%	-9%	30*
CCN(CCn1cccn1)C(=O)CCc1nnc(CCCc2ccccc2)o1	0%	99*	-2%	-9%	-4%	36*
O=C(COC(=O)C1C2CC3OC(=O)C1C3C2)Nc1ccc(F)cc1 (centres undefined)	2%	34	1%	-7%	9%	-4
CS(=O)(=O)c1ccc2nc(NC(=O)CCN3C(=O)c4ccccc4C3=O)sc2c1	-5%	9	-25%	-2%	.	11
CCCCNC(=O)CCCCn1c(=S)[nH]c2c([nH]c3ccc(OC)cc32)c1=O	2%	-4	-12%	-2%	.	-4
CCN1CCN(c2ccc(NC(=O)c3ccc4c(c3)OCO4)cc2)CC1	8%	56*	8%	-1%	-6%	29*
C/C(Cn1nc([N+](=O)[O-])cc1C)=N\NC(=O)c1ccc(O)cc1O	-7%	39	-2%	7%	12%	30*
O=C(CN1C(=O)C(=O)N(CCC2=CCCCC2)C1=O)Nc1ccc(F)cc1F	-1%	.	-20%	.	.	.
Clc1ccccc1/C=C/c1ccnc2ccccc12	-1%	63*	7%	3%	-51%	46*
O=C(CCl)N1c2ccccc2Oc2ccc3ccccc3c21	.	.	5%	.	.	.
c1ccc(-c2cc3cc4c(cc3cn2)OCO4)cc1	1%	.	-10%	.	.	.
O=S1(=O)[C@H]2C[C@@H]3C=C[C@@]2(CN1Cc1cccc(F)c1)O3	15%	-6	8%	3%	14%	-1
Cc1ccc(SCCCCN2CCOCC2)cc1	-8%	17	-13%	-19%	-6%	6.9*
COc1ccc2[nH]c(C(=O)Nc3cccc(C)n3)cc2c1	0%	47*	-25%	28µM*	7%	29*
CCOC(=O)C1CCN(C(=S)Nc2ccc(CC)cc2)CC1	23%	54	-2%	-4%	.	43*
CC1(C)OC[C@@H]2O[C@@]3(C(=O)O)OC(C)(C)O[C@@H]3[C@@H]2O1	.	.	3%	.	.	.
O=C1C(Cl)=C(N2CCN(Cc3ccccc3)CC2)C(=O)N1Cc1ccccc1	-5%	-13	1%	-1%	-14%	1
CCOc1ccc(C(=O)OC2CC3CCC(C2)N3C)cc1 (centres undefined)	-1%	27	2%	4%	1%	22*
CC(c1ccco1)N(C(=O)c1ccc(C(F)(F)F)cc1)c1ccccn1 (centres undefined)	0%	23	-3%	1%	.	18
CCSc1nc2ccccc2n1CCOc1ccccc1	?	48*	2%	0%	2%	21*
COc1ccccc1N1CCN(c2ccc3ccccc3n2)CC1	-3%	70*	0%	-8%	0%	45*
COc1ccc(OC)c(NC(=O)CSc2nc3n[nH]c(C)c3c(=N)n2-c2cccc(Cl)c2C)c1	0%	-2	-3%	11%	-5%	25*
CCOC(=O)C[C@H]1c2ccc(C(F)(F)F)cc2S(=O)(=O)N1C(C)C	.	.	0%	.	.	.
COC(=O)C[C@H]1C[C@H]2c3cc(NC(=O)Nc4ccc(F)cc4)ccc3O[C@H]2[C@@H](CO)O1	.	.	2%	.	.	.
CCOC(=O)c1[nH]c2c(c1-c1ccccc1)C(=O)CC(c1ccc(OC)c(OC)c1)C2 (centres undefined)	1%	-11	0%	3%	-5%	15*
CCNC(=O)N1CCCC(C(=O)c2ccc3cc(OC)ccc3c2)C1 (centres undefined)	-3%	26	9%	-2%	-6%	20*
Cc1cccc(NC(=S)Nc2ccccn2)c1	0%	62*	-7%	-4%	-51%	33*
O=C(COC(=O)c1cc(=O)c2ccccc2o1)Nc1ccc2ccccc2c1	-12%	-22	1%	-2%	5%	11*
